Sampled rows, rich in hits. Any-hit rate of the full collection: about 3.8%.
A549 viability – A549 cytotoxicity, counter-screen for Nrf2 inhibitors; A549 ARE-Fluc cells, CellTiter-Fluor viability, 18-24 h; AID 504648; hit rate 0.16% among 390,000; Potency, µM (top dose mostly 46 µM), inactives show at the top dose activity change, negative = cytotoxicity, actives largely listed as inhibitors; note: % is set by controls: 0 for no effect and ±100 for the full control effect
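A549 ARE-Fluc cells in 5% FBS OPTI-MEM, 5000 cells/well, rested 2 h then exposed to compounds in concentration-response for 18-24 h at 37 °C. Viability by CellTiter-Fluor fluorescence (Ex 405/Em 525) after 30 min; luciferase luminescence (BugLite, 15 min, RT) read afterwards.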
ATXN2 expr inh – reduces ATXN2 reporter expression in HEK-293 cells; HEK-293 ATXN2-luciferase reporter, luminescence, 24 h; Potency, µM (top dose mostly 57 µM), for the others: at the top dose activity change, negative = inhibition, usual class: inhibitors; hit rate 0.72% among 360,000; AID 1745845; note: % is set by controls: 0 for no effect and ±100 for the full control effect; nearly all actives have a fitted effect of over 55% in size
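qHTS (up to 57 uM final) was run with 24 h compound exposure of reporter cells at 37 °C. Each well was multiplexed: SteadyGlo luminescence measured ATXN2-luciferase expression after a fluorogenic Gly-Phe-AFC viability readout (25 uM final).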
S2 tox – viability counter-screen for ATXN expression inhibitors; Potency, µM (titrated, usually from 56.7 µM), most hits filed as cytotoxic; S2 cells (HEK-293 line with an ATXN2-luciferase reporter) viability, CellTiter-Fluor protease fluorescence, 24 h; hit rate 0.49% among 400,000; note: nearly all actives have a fitted effect of over 40% in size
TGFb inhibitor – inhibitors of TGF-b signaling. hit rate 1.2% among 410,000. HepG2 CAGA-GFP TGF-b/SMAD3 reporter, GFP fluorescence, 18 h; TGF-beta stimulated, 500 pg/mL final. Potency, µM (top dose mostly 46.1 µM), for the others: at the top dose activity, negative = inhibition, most hits filed as inhibitors; note: % is set by controls: 0 for no effect and ±100 for the full control effect; nearly all actives have a fitted effect of over 65% in size
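Read-out: total well GFP (ex488/em500-530) summed from mean per-cell fluorescence. Cells: HEPG2 CAGA-GFP, 1% FBS DMEM, 18 h at 37 degrees C with 500 pg/mL final TGF-beta. Unstimulated wells served as the full-inhibition control; stimulated DMSO wells = 0%.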
HepG2 viability – kills HepG2 cells in TGF-b inhibitor counter-screen; HepG2 CAGA-GFP viability, ATP luminescence, 18 h; Potency, µM (highest dose often 46.1 µM), inactives show at the top dose activity change, negative = cytotoxicity, actives largely listed as cytotoxic; hit rate 0.76% among 410,000; AID 588856
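HepG2 CAGA-GFP cells (1000/well, DMEM with 1% FBS) received compound, then TGF-beta at 500 pg/mL final, and were incubated 18 hours at 37 degrees C. Viability was read by CellTiter-Glo luminescence. Media-only wells were set as complete cell-killing and DMSO as no toxicity.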
Nrf2 block – inhibitors of Nrf2 signaling. A549 ARE-Fluc reporter, luciferase luminescence, 18-24 h. Potency, µM (titrated, usually from 46 µM), for inactives: top-dose activity change, negative = inhibition, actives largely listed as inhibitors. hit rate 2.1% among 360,000; note: % is set by controls: 0 for no effect and ±100 for the full control effect; nearly all actives have a fitted effect of over 60% in size
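In this cell-based qHTS, ARE-driven firefly luciferase in A549 cells reports Nrf2 activity; the luminescent signal after BugLite lysis is the measured value, with a prior CellTiter-Fluor read for cell health.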
Active calls of the source: *; i = inactive; ? = inconclusive; . = not tested or not shown; [ ] = another dose, or the depositor's remark. Calls come from the whole dose curve; as a rule, active = well fitted curve in the direction sought with a large enough effect; inconclusive = small, poorly fitted or top-dose-only effect, or another doubt; inactive = no such curve, though single readings can be large; an effect the other way counts as inactive or inconclusive. Potency is the fitted concentration of half-maximal effect.

SMILES	A549 viability	ATXN2 expr inh	S2 tox	TGFb inhibitor	HepG2 viability	Nrf2 block
CC(C)C(=O)Nc1nnc(SCC(=O)NCc2cccs2)s1	7.4%	-3.3%	i	-1.5%	1.8%	?
Fc1ccc(/C=C2\CCCC3=C2Nc2ncnn2C3c2ccc(F)cc2)cc1 (stereo unspecified)	?	25.1µM*	17.8µM*	?	-98.4%	?
COc1cccc(NC(=O)c2ccc(CN3CCc4ccccc4C3)cc2)c1	-0.2%	69.5%	i	?	-51.8%	14.6µM*
CCC(=O)N1CCN(c2ccnc3cc(Cl)ccc23)CC1	0.4%	?	?	-2.6%	-8.6%	?
O=C(COC(=O)C12CC3CC(CC(Br)(C3)C1)C2)NCc1ccco1	-0.5%	.	.	-15.0%	2.3%	15.4%
O=C(NCCc1ccccc1F)C1CC(=O)N(c2ccc3c(c2)OCCO3)C1 (stereo unspecified)	.	.	i	6.2%	-23.7%	.
Cc1cc(C)c(S(=O)(=O)NCCc2sc3nc(-c4ccc(F)cc4)nn3c2C)c(C)c1	-24.2%	.	.	11.2µM*	-49.6%	.
Cc1ccc(-c2csc(NC(=O)c3cc([N+](=O)[O-])ccc3N3CCOCC3)n2)cc1	0.7%	.	i	2.0%	5.4%	12.9%
Cc1ccc(S(=O)(=O)NCc2ccc(C(=O)NCCN(Cc3ccccc3)C(C)C)cc2)cc1	-8.3%	-30.7%	i	?	-10.7%	-4.6%
O=C(Cc1ccc([N+](=O)[O-])cc1)N1CCN(c2ccc([N+](=O)[O-])cc2)CC1	-13.3%	.	i	-10.3%	-6.6%	?
O=[N+]([O-])c1ccc(NN=Cc2ccccc2O)nc1	?	?	.	?	-58.8%	?
COc1ccc(NS(=O)(=O)c2ccc3[nH]c4c(c3c2)CCCCC4)cc1	?	?	?	?	-59.2%	16.4µM*
COC(=O)[C@@]1(Cc2ccc(F)cc2)[C@H]2c3cc(C(=O)N(C)C)n(CCF)c3C[C@H]2CN1C(=O)c1ccccc1	.	-12.2%	i	.	.	.
O=C(Nc1cccc(Cl)c1)c1c(NC(=O)C(F)(F)F)sc2c1CCCC2	?	-44.9%	?	?	11.2µM*	?
C=CCn1c(SCc2c(C)noc2C)nc2sc3c(c2c1=O)CCCCC3	-27.6%	-9.8%	i	0.0%	-30.1%	16.4µM*
O=S(=O)(C/C(=C/CO)S(=O)(=O)c1ccccc1)c1ccccc1	16.4µM*	?	20µM*	?	15.8µM*	?
Cc1ccc(NC2=Nc3ccccc3N3C2=Nc2c(c(C)nn2-c2ccccc2)C3c2ccc(O)c(O)c2)cc1 (stereo unspecified)	?	?	i	?	-95.1%	18.4µM*
CN(C)C(=O)c1cccc(-c2cnc3c(NC=O)cc(-c4ccccc4F)cn23)c1	.	-34.3%	i	?	-5.8%	.
CCC1CSC(Nc2ccc(C(=O)/C=C/c3ccc(Br)cc3)cc2)=N1 (stereo unspecified)	-1.7%	?	?	15.8µM*	-57.3%	-17.9%
COc1ccc(-c2cc(C)no2)cc1S(=O)(=O)N1CCN(c2ccc(C(C)=O)cc2)CC1	-1.2%	.	.	-7.2%	1.5%	13µM*
Cn1c(NCc2ccccc2)nc2cc(-c3ccccc3)sc2c1=O	.	14.9%	i	-5.4%	-8.5%	.
COc1cc(CNCCN2CCOCC2)ccc1OCc1cccc(Cl)c1	-1.4%	-0.2%	i	67.1%	-22.6%	26.0%
CC(=O)c1ccc(-c2csc3ncnc(Sc4nnnn4C)c23)cc1	-1.8%	.	.	.	.	?
Cc1cccc(COCC(Cc2ccccc2)N2CCN(C(=O)c3ccc(Cl)c(Cl)c3)CCC2=O)c1 (stereo unspecified)	-4.3%	?	?	?	-13.0%	-13.0%
Oc1ccc(CNc2ccccc2Br)c2cccnc12	-7.2%	.	.	.	.	?
SMILES	A549 viability	ATXN2 expr inh	S2 tox	TGFb inhibitor	HepG2 viability	Nrf2 block
COc1ccc(CNS(=O)(=O)c2ccc3c(c2)NC(=O)C(C)S3)cc1 (stereo unspecified)	1.2%	.	i	-57.2%	-35.8%	-5.6%
C/C(=N/NC(=O)c1ccccn1)c1ccncc1	-2.6%	9.0%	i	20.3%	0.6%	?
Cc1ccc(Cl)cc1NCc1nnc2n1CCCCC2	-2.2%	4.8%	i	2.8%	3.4%	.
O=C(NC1CCCCC1)N1CCN(c2ncccn2)CC1	-2.1%	3.7%	i	13.1%	2.7%	4.4%
COC(=O)C1=C(C)N(Cc2ccccc2)C(=NCc2ccccc2)N[C@H]1c1cccc(F)c1	-0.5%	?	.	?	-112.2%	17.9%
c1ccc(COc2ncnc3c2ncn3CCCNCC(c2ccccc2)c2ccccc2)cc1	.	?	.	15.8µM*	11.2µM*	.
O=C1c2cccc3cccc(c23)C(=O)N1Cc1ccccn1	.	.	i	-8.4%	-23.0%	.
COc1cccc(C(=O)Oc2c(Sc3ccc(C)cc3)c(C)nn2C(C)(C)C)c1OC	?	?	.	12.6µM*	12.6µM*	-7.0%[9.27 µM]
Cc1oc(-c2ccccc2F)nc1CS(=O)(=O)CC(=O)NCCCc1ccccc1	1.8%	-13.8%	?	2.8%	4.3%	-13.7%
CO[C@H]1C[C@@H]2CC[C@@H](C)[C@@](O)(O2)C(=O)C(=O)N2CCCC[C@H]2C(=O)O[C@H]([C@H](C)C[C@@H]2CC[C@@H](O)[C@H](OC)C2)CC(=O)[C@H](C)/C=C(/C)[C@@H](O)[C@@H](OC)C(=O)[C@H](C)C[C@H](C)C=C/C=C\C=C/1C	-25.4%	.	.	4.47µM*	-28.3%	?
OC(c1cccc(Cl)c1)c1ncc(-c2cccc(C(F)(F)F)c2)[nH]1 (stereo unspecified)	.	?	?	?	-62.7%	.
O=C(Nc1ccccn1)c1ccc(S(=O)(=O)N2CCCC2)cc1	-4.2%	-1.0%	i	10.1%	6.8%	3.4%
COc1cccc(-c2cc(C(F)(F)F)nc(-n3cc(Cl)cn3)n2)c1	1.3%	?	i	-2.9%	-5.1%	10.3µM*
NCCCCCc1nnc(SCc2ccccc2Cl)o1	?	?	i	17.4%	-23.5%	13µM*
CCOC(=O)c1c(C)oc2nc(C)nc(N3CCN(c4ccccc4)CC3)c12	-5.5%	?	?	?	-20.8%	23.1µM*
COc1cccc(Nc2nc(C(N)Cc3ccc(C(F)(F)F)cc3)cs2)n1 (stereo unspecified)	.	20µM*	.	?	10µM*	.
Cc1ccc2nc(COc3cccc(NC(=O)COc4ccccc4F)c3)cc(=O)n2c1	0.2%	.	.	-18.3%	3.1%	.

Screening results as filed in PubChem BioAssay.
